The values below come from PMC7862700, “An all-to-all approach to the identification of sequence-specific readers for epigenetic DNA modifications on cytosine”.

Common to all, as to assay: DAPPL (digital affinity profiling via proximity ligation, sequencing); 10 mM Tris-HCl pH 7.5, 50 mM NaCl, 1 mM DTT, 4% glycerol, room temperature, 30 min; GST-TFs on glutathione beads, 16-mer random dsDNA library, 0.1% formaldehyde crosslink after washing; high values mean tight binding
Holding throughout (details): protein: recombinant; tags: N-terminal GST; dsDNA, one strand shown

One experiment deals with T1, ERG (Homo sapiens, UniProt P11308 1-479).
T1 sequence: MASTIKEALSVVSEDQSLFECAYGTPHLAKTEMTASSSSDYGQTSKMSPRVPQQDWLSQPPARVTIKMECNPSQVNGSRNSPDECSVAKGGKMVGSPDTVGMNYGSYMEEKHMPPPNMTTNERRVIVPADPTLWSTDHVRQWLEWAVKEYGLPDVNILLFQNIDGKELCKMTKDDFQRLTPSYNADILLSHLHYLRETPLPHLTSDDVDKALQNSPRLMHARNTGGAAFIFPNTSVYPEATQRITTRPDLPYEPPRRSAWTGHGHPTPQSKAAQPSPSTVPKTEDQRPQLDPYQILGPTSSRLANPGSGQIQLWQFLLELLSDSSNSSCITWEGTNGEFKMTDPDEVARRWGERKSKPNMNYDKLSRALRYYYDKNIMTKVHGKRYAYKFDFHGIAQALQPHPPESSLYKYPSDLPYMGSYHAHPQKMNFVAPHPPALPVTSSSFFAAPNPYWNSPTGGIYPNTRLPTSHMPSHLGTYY
In outline:
(§1)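 Binding signal is each hexamer's read frequency for a factor divided by its frequency in the tag-only sample. The factors were GST-fused human transcription factors from yeast, captured on glutathione beads, DNA-barcoded and pooled with that sample. Pools were incubated with 200 nmole of a random double-stranded 16-mer DNA library in Tris/NaCl/DTT/glycerol buffer at room temperature for 30 min, then washed, crosslinked with 0.1% formaldehyde, proximity-ligated with BsaI/T4 ligase (1 h, 37 °C), PCR-amplified and sequenced on an Illumina NextSeq500.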

Another experiment has as its target T2, EHF (Homo sapiens, UniProt Q9NZC4 1-300).
T2 sequence: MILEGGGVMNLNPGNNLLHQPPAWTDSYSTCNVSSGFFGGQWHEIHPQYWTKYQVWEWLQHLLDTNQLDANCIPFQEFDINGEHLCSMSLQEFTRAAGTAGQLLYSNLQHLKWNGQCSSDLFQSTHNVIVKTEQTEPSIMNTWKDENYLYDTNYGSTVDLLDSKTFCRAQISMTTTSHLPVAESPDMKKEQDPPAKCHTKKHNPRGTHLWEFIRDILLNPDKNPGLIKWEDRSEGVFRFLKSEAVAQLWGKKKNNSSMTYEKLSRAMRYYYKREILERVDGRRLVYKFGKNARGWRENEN
The procedure, abridged:
as §1

Another experiment addresses SPIB (Homo sapiens, UniProt Q01892 1-262). The procedure, abridged:
as §1

The next experiment addresses ETV5 (Homo sapiens, UniProt P41161 1-510). In outline:
as §1

The target of a further experiment is ELF4 (Homo sapiens, UniProt Q99607 1-663). In outline:
as §1

A further experiment concerns the target T3, ETV2 (Homo sapiens, UniProt O00321 1-342).
T3 sequence: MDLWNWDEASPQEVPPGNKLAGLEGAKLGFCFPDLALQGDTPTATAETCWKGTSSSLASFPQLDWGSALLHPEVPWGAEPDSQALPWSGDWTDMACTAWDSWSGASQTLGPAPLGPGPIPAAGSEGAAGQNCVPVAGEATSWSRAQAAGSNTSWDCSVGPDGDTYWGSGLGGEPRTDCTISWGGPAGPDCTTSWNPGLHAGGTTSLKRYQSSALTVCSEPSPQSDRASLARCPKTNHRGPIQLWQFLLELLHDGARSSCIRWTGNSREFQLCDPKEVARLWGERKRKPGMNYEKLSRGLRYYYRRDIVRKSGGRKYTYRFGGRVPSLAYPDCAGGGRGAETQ
In outline:
as §1

Another experiment concerns the target T4, ELF3 (Homo sapiens, UniProt P78545 1-371).
T4 sequence: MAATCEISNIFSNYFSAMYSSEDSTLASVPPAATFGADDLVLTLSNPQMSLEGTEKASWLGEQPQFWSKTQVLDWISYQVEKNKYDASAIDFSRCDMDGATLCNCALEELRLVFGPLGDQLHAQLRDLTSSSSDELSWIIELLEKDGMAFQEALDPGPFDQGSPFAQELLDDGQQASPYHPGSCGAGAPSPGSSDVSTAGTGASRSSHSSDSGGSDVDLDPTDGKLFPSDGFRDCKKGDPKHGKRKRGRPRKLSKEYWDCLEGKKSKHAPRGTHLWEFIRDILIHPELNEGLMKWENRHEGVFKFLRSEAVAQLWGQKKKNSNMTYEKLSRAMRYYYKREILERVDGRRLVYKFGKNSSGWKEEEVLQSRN
In outline:
as §1

The next experiment has as its target T5, ERF (Homo sapiens, UniProt P50548 1-548).
T5 sequence: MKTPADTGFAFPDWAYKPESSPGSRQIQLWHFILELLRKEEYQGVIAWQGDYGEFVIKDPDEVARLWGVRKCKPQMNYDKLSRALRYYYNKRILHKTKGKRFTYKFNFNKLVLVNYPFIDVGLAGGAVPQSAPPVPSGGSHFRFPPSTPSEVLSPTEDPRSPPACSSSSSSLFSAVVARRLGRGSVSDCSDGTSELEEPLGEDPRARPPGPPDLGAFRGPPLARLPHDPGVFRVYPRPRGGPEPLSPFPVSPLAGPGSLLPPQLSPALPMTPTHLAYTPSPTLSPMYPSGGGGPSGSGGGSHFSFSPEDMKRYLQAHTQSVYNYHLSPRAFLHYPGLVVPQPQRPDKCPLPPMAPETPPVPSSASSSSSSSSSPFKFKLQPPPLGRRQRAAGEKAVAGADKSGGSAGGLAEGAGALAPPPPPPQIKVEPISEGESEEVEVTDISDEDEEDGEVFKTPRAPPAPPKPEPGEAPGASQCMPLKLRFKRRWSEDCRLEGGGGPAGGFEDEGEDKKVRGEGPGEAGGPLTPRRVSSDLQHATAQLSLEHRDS
In outline: as §1

Another experiment deals with T6, ETV3L (Homo sapiens, UniProt Q6ZN32 1-361).
T6 sequence: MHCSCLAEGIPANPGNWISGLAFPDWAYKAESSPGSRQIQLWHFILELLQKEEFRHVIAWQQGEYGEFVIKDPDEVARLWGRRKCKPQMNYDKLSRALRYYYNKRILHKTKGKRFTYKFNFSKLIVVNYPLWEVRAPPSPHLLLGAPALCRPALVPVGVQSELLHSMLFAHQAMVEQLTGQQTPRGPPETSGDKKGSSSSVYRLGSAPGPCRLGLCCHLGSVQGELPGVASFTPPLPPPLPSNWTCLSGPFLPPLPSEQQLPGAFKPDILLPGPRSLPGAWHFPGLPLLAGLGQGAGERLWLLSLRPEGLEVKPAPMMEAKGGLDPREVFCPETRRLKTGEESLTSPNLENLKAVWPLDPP
In outline:
as §1

In the next experiment the target is T7, ETS2 (Homo sapiens, UniProt P15036 1-469).
T7 sequence: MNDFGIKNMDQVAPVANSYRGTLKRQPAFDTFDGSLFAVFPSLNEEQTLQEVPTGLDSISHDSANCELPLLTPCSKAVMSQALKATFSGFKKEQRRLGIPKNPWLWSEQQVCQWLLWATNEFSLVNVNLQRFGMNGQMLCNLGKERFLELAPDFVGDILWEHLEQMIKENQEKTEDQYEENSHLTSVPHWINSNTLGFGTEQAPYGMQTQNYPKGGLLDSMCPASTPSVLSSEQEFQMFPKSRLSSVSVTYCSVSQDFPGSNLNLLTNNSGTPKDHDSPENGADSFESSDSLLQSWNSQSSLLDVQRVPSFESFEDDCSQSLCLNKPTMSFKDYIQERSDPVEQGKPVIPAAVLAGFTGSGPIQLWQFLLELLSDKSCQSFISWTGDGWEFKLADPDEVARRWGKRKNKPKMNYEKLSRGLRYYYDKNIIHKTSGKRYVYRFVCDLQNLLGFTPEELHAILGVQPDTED
In outline: as §1

Another experiment has as its target ETV6 (Homo sapiens, UniProt P41212 1-452). In outline:
as §1

Sequence of ETV6 (P41212 whole entry): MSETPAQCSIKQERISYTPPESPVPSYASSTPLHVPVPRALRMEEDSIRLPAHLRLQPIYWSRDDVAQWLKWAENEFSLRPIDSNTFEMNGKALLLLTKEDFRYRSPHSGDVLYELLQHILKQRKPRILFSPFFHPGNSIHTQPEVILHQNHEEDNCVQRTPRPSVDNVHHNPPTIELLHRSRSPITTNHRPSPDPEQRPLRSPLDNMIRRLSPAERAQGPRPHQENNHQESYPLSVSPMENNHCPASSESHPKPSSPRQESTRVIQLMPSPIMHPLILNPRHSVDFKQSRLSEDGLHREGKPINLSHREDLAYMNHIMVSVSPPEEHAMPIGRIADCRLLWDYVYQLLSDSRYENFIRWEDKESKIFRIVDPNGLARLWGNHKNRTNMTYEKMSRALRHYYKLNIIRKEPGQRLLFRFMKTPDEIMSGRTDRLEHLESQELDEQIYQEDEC
Sequence of ELF4 (Q99607 whole entry): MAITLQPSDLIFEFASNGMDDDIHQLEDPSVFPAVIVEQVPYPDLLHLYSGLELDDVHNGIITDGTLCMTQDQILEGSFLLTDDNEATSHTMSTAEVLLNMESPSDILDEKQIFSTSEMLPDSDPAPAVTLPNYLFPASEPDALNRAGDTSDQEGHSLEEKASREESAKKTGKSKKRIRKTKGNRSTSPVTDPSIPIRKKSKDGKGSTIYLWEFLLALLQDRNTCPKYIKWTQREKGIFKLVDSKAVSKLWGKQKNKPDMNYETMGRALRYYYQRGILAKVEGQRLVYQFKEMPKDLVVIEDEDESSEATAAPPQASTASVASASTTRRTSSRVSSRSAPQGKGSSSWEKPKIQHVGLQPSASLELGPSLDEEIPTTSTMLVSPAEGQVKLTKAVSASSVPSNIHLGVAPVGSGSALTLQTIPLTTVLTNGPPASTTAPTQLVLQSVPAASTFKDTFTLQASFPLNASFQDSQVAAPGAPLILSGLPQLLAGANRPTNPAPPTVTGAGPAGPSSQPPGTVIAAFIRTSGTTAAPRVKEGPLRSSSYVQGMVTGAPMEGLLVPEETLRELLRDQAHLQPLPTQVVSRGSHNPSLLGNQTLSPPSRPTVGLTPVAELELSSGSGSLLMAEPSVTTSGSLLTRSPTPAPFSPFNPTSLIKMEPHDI
Sequence of SPIB (Q01892 whole entry): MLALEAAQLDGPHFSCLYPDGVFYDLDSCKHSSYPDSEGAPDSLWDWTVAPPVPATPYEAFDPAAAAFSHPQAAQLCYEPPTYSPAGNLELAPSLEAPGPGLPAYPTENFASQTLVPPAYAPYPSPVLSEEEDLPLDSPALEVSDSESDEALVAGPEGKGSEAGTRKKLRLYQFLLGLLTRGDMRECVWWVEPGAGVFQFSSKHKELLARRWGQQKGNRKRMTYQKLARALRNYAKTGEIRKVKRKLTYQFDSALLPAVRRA
Sequence of ETV5 (P41161 whole entry): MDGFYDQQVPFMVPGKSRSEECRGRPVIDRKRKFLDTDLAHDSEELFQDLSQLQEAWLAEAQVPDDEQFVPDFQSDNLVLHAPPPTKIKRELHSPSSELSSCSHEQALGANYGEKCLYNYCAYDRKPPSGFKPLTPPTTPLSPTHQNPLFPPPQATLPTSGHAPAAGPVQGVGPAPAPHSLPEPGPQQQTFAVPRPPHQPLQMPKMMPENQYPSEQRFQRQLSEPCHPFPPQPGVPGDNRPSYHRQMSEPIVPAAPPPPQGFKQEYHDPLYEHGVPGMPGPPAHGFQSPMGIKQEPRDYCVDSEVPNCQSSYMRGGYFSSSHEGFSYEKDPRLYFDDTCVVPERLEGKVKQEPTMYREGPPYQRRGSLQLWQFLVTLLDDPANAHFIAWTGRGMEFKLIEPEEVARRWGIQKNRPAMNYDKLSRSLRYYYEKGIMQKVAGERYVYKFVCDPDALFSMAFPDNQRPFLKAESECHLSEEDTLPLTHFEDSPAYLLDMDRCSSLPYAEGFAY

On to TAGGAT, for which the binding signal with ERG is 1.07 fold enrichment (6-mer frequency, TF over GST control); in the experiment with EHF, 1.06 fold enrichment (6-mer frequency, TF over GST control); in the experiment with SPIB it was 1.03 fold enrichment (6-mer frequency, TF over GST control); with ETV5 it was 1.03 fold enrichment (6-mer frequency, TF over GST control); with ELF4 it was 1 fold enrichment (6-mer frequency, TF over GST control); with ETV2 it was 1.03 fold enrichment (6-mer frequency, TF over GST control). For the same sequence, the binding signal was 1.03 fold enrichment (6-mer frequency, TF over GST control) with ELF3; 1.02 fold enrichment (6-mer frequency, TF over GST control) in the experiment with ERF; 1.06 fold enrichment (6-mer frequency, TF over GST control) in the experiment with ETV3L; 1.03 fold enrichment (6-mer frequency, TF over GST control) with ETS2; 1.06 fold enrichment (6-mer frequency, TF over GST control) in the experiment with ETV6.
